Inconclusive results are not listed. Unmarked numbers belong to inactive results. Activity calls are given as the source filed them. The call rests on the fitted dose curve; in most records, active means well fitted inhibition curve with a large enough effect; inconclusive means small, poorly fitted or top-dose-only effect; inactive means flat fitted curve, though single readings scatter.
On the % scale 0 is the no-effect control and ±100 the full control effect.

The experiment has as its system NIH3T3. As to the kind of experiment: Cytotoxic Profiling of Annotated Libraries Using Quantitative High-Throughput Screening (AID 1296008). Further: nearly all actives have a fitted effect of over 60% in size. To be noted: Five cell lines viability, CellTiter-Glo ATP luminescence, 48-72 h; max response: active compounds read low. A digest of the protocol: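 Cells exposed to compounds for 48 or 72 hr at 37 degrees Celsius. Viability read as ATP-coupled luminescence with CellTiter-Glo after 10 min at room temperature.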
On to `C=C[C@H]1[C@H](O[C@@H]2O[C@H](CO[C@@H]3OC[C@](O)(CO)[C@H]3O)[C@@H](O)[C@H](O)[C@H]2O)OC=C2C(=O)OCC[C@H]21`, for which the compound was classed as inactive. On the same count and under the same terms, next, `CNC(=O)O[C@H]1COc2ccc(N3CCN(C4COC4)CC3)cc2[C@@H]1NC(=O)c1ccc(F)cc1`: “inactive”; `CC(=O)[C@@H]1CC[C@]2(C(=O)O)CC[C@]3(C)C(CCC4[C@@]5(C)CC[C@H](O)C(C)(C)C5CC[C@]43C)C12` (some centres not stated): “inactive”. Turning to `O=C(NCC(=O)N1CC[C@H](NC2CCC(O)(c3ccc(-c4ncccn4)cn3)CC2)C1)c1cccc(C(F)(F)F)c1` (some centres not stated), the max response is 3.11%. Consider `COC(=O)C[C@@H]1C(C(=O)O)=CO[C@@H](O[C@@H]2O[C@H](CO)[C@@H](O)[C@H](O)[C@H]2O)/C1=C\COC(=O)/C=C\c1ccccc1`, for which the max response was -14.1%. `CC(=O)NCCCCn1c2c(c3ccccc31)C(=O)NCC2`: the call was inactive. As for `COC(=O)C1C(c2ccc(O)cc2)C(C(=O)OC)C1c1ccc(O)cc1` (configuration not stated), the result was inactive. `CC(=O)N1c2ccccc2C2(O)CC3C(=O)NC(CC(C)C)C(=O)N3C12` (configuration not stated): the max response is 1.77%. In the case of `CC(C)C1=CC2=CCC3[C@](C)(CCC[C@@]3(C)C(=O)O)C2CC1O` (some centres not stated), the compound was classed as inactive. As for `C[C@@H]1O[C@@H](OC[C@H]2O[C@@H](OCCc3ccccc3)[C@H](O)[C@@H](O)[C@@H]2O)[C@H](O)[C@H](O)[C@H]1O`, the max response is 4.11%. Same read-out and setting: for `OCCc1ccc(O[C@@H]2O[C@H](CO)[C@@H](O)[C@H](O)[C@H]2O)c(O)c1` the value was -4.15%. For the compound `C/C=C(\C)C(=O)OC[C@H]1O[C@H](O[C@H]2O[C@H](CO)[C@@H](OC(=O)/C(C)=C/C)[C@H](O)[C@H]2O[C@@H]2O[C@H](CO)[C@@H](O)[C@H](O)[C@H]2O)[C@H](O[C@@H]2O[C@H](CO)[C@@H](O)[C@H](O)[C@H]2O)[C@@H](O)[C@@H]1O`, the max response was 2.61%.
